From PubChem BioAssay (NCATS)
Results filed as inconclusive are left out. Where a call stands in place of a potency, no number is given. Activity calls are given as the source filed them. The call rests on the fitted dose curve; in most records, active means well fitted curve in the direction sought with a large enough effect; inconclusive means small, poorly fitted or top-dose-only effect, or another doubt; inactive means no such curve, though single readings can be large; an effect the other way counts as inactive or inconclusive. Where a SMILES comes first, the peptide text is derived from it. [ ]: non-standard residue; d: D form. The star is where a group is joined. Fmoc = O=C(OCC1c2ccccc2-c2ccccc21)*; AMC = Cc1cc(=O)oc2cc(N*)ccc12; Cha = N[CH](CC1CCCCC1)C(=O)O

Columns and labels:
[1] = test system: Zika virus NS2B-NS3 protease; assay: Primary screen GU AMC qHTS for Zika virus inhibitors (AID 1347154); further: nearly all actives have a fitted effect of over 70% in size; further: potency means the concentration at half of the fitted maximal effect
Method in brief: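 Unlinked Zika NS2B hydrophilic domain–NS3 protease complex at 25 nM in 10 mM Tris-HCl pH 8.0, 0.01% Tween 20, with an AMC peptide substrate. Fluorescence change (340/450 nm) over 15 min at room temperature, normalized to controls, fitted to 4-parameter Hill.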

[2] = Primary qHTS for small molecule stabilizers of the endoplasmic reticulum resident proteome: Secreted ER Calcium Modulated Protein (SERCaMP) assay (AID 1508630)
Method in brief: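 GLuc-SERCaMP-expressing SH-SY5Y cells, pretreated 16 h with compound, are challenged with thapsigargin to empty ER calcium stores; after 4 h, coelenterazine is added directly to the medium and luminescence is imaged.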

CC/C=C\C/C=C\C/C=C\CCCCCCCCCC(=O)O
activity change, negative = inhibition [1]: 1.1% [at 6.83 µM] (inactive) | activity change, negative = inhibition [2]: 4.31% [at 3.88 µM] (inactive)

COc1ccc(C2CC(c3c(O)cc(C)oc3=O)=NCCS2)c(OC)c1 (stereo not drawn)
Potency [1]: inactive | Potency [2]: inactive

NCCCCCc1cnc[nH]1
Potency [1]: inactive | Potency [2]: inactive

Nc1ncnc2c1ncn2[C@@H]1O[C@H](COP(=O)(O)OP(=O)(O)OC[C@H]2OC(O)[C@H](O)[C@@H]2O)[C@@H](O)[C@H]1O (stereo partly drawn)
Potency [1]: inactive | Potency [2]: inactive

CCCCC/C=C\C\C=C/C=C/C=C/[C@@H](SC[C@H](NC(=O)CC[C@H](N)C(=O)O)C(=O)NCC(=O)O)[C@@H](O)CCCC(=O)O
activity change, negative = inhibition [1]: 8.51% [at 0.59 µM] (inactive) | activity change, negative = inhibition [2]: -14.5% [at 0.478 µM] (inactive)

CC(C)OC(=O)c1cn(Cc2c(F)cccc2F)c2sc(-c3ccc(NC(=O)C(C)C)cc3)c(CN(C)Cc3ccccc3)c2c1=O
Potency [1]: inactive | Potency [2]: inactive

H-LVVYPWTQR-OH
activity change, negative = inhibition [1]: 5.8% [at 6.83 µM] (inactive) | activity change, negative = inhibition [2]: 18.2% [at 3.88 µM] (inactive)

CC(=O)N[C@@H](CSC/C=C(\C)CCC=C(C)C)C(=O)O
Potency [1]: inactive | Potency [2]: inactive

N[C@@]1(C(=O)O)CN[C@@H](C(=O)O)C1
Potency [1]: inactive | Potency [2]: inactive

NC(N)=NCCNS(=O)(=O)c1cccc2cnccc12
Potency [1]: inactive | Potency [2]: inactive

COCCCCCCCCCCCC(=O)O
activity change, negative = inhibition [1]: 13.2% [at 6.83 µM] (inactive) | activity change, negative = inhibition [2]: -27.3% [at 3.88 µM] (inactive)

CCCCC/C=C\C/C=C\C/C=C\C=C\[C@@H](O)CCCC(=O)O
activity change, negative = inhibition [1]: 0.663% [at 0.59 µM] (inactive) | activity change, negative = inhibition [2]: -9.05% [at 0.478 µM] (inactive)

Cc1[nH]c(/C=C2/C(=O)Nc3ccc(S(=O)(=O)Cc4c(Cl)cccc4Cl)cc32)c(C)c1C(=O)N1CCCC1CN1CCCC1 (stereo not drawn)
Potency [1]: inactive | Potency [2]: inactive

CCCCC[C@H](O)/C=C/[C@@H]1[C@@H](CC(=O)CCCCC(=O)O)[C@@H](O)C[C@H]1O
activity change, negative = inhibition [1]: 7.57% [at 6.83 µM] (inactive) | activity change, negative = inhibition [2]: 35.8% [at 3.88 µM] (inactive)

Nc1c(S(=O)(=O)O)cc(Nc2ccc(Cl)cc2)c2c1C(=O)c1ccccc1C2=O
Potency [1]: inactive | Potency [2]: inactive

CC[C@]1(O)C[C@@H]2CN(CCc3c([nH]c4ccccc34)[C@@](C(=O)OC)(c3cc4c(cc3OC)N(C)C3[C@]45CCN4CC=C[C@](CC)(C45)[C@@H](OC(C)=O)[C@]3(O)C(=O)OC)C2)C1 (stereo partly drawn)
Potency [1]: inactive | Potency [2]: inactive

CCCCCCCC/C=C\CCCCCCCC(=O)OCC(CO)OC(=O)CCCCCCC/C=C\CCCCCCCC (stereo not drawn)
activity change, negative = inhibition [1]: -0.778% [at 6.83 µM] (inactive) | activity change, negative = inhibition [2]: 17.1% [at 3.88 µM] (inactive)

CC(C)[C@H]1c2ccc(F)cc2CC[C@@]1(CCN(C)CCCc1nc2ccccc2[nH]1)OC(=O)C1CC1
Potency [1]: inactive | Potency [2]: inactive

NCCn1oc(=O)[nH]c1=O
Potency [1]: inactive | Potency [2]: inactive

N[C@H](C(=O)O)C1C(C(=O)O)C1C(=O)O (stereo partly drawn)
Potency [1]: inactive | Potency [2]: inactive

CC1=C(/C=C/C(C)=C/C=C/C(C)=C\CO)C(C)(C)CCC1
Potency [1]: inactive | Potency [2]: inactive

CN(C)C(=O)n1nnnc1Cc1ccc(-c2ccccc2)cc1
Potency [1]: inactive | Potency [2]: inactive

CCCC(=O)Nc1nc2c(ncn2[C@@H]2O[C@H]3COP(=O)(O)O[C@@H]3[C@@H]2OC(=O)CCC)c(=O)[nH]1
Potency [1]: inactive | Potency [2]: inactive

Cc1ccc(/C=C2/CNC/C(=C\c3ccc(C)cc3)C2=O)cc1
Potency [1]: inactive | Potency [2]: inactive

CCCCCCCCCCCCCCCCOCC(CO)OC (stereo not drawn)
activity change, negative = inhibition [1]: 21.3% [at 6.83 µM] (inactive) | activity change, negative = inhibition [2]: -17.7% [at 3.88 µM] (inactive)

C=CCn1c(=O)c2c(nc(-c3ccccc3)n2C)n(C)c1=O
Potency [1]: inactive | Potency [2]: inactive

C=C1Cc2c(Cl)cc3[nH]c4c5c3c2[C@@]2(O)[C@@H]1C[C@@H]2C(C)(C)O[C@H]5[C@@H]1CC[C@@]2(O)[C@@]35O[C@@H]3[C@@H](O)[C@@H](C(=O)O)O[C@H]5CC[C@]2(C)[C@@]41C
Potency [1]: inactive | Potency [2]: inactive

CC(C)n1cnc2c(NCc3ccccc3)nc(NCCO)nc21
Potency [1]: inactive | Potency [2]: inactive

CCCCC[C@H](O)/C=C/[C@H]1C(=O)C=C[C@@H]1C/C=C\CCCC(=O)O
activity change, negative = inhibition [1]: 15.7% [at 6.83 µM] (inactive) | activity change, negative = inhibition [2]: -10.1% [at 3.88 µM] (inactive)

CC[N+]1(C)C2CCC1CC(OC(=O)[C@H]1CCC(C(=O)OC3CC4CCC(C3)[N+]4(C)CC)(c3ccccc3)c3ccccc31)C2 (stereo partly drawn)
Potency [1]: inactive | Potency [2]: inactive

NC(C(=O)O)C(CC(=O)O)c1ccc(Cl)cc1 (stereo not drawn)
Potency [1]: inactive | Potency [2]: inactive

C/C(O)=C1\C(=O)[C@@H]2[C@H]3c4c[nH]c5cccc(c45)C[C@H]3C(C)(C)N2C1=O
Potency [1]: inactive | Potency [2]: inactive

COc1cc2ncnc(Nc3ccc(Cl)cc3F)c2cc1OC
Potency [1]: inactive | Potency [2]: inactive

N[C@H](C(=O)O)[C@H]1C[C@H]1C(=O)O
Potency [1]: inactive | Potency [2]: inactive

N[C@@H](Cn1c2c(c(=O)[nH]c1=O)CCC2)C(=O)O
Potency [1]: inactive | Potency [2]: inactive

O=[N+]([O-])c1cc2nc(O)c(O)nc2cc1[N+](=O)[O-]
Potency [1]: inactive | Potency [2]: inactive

CC(C)n1nnc2cc(C(=O)O)ccc21
Potency [1]: inactive | Potency [2]: inactive

O=c1nc2ccccc2c2n1CC(CN1CCN(c3ccccc3)CC1)N2 (stereo not drawn)
Potency [1]: inactive | Potency [2]: inactive

O=C(O)c1ccncc1
Potency [1]: inactive | Potency [2]: inactive

C[C@H](CC[C@@H]1OC1(C)C)C1CC[C@H]2[C@@H]3CC=C4C[C@@H](O)CC[C@]4(C)[C@H]3CC[C@]12C (stereo partly drawn)
Potency [1]: inactive | Potency [2]: inactive

NC(N)=NCCC[C@H](NC(=O)[C@@H](N)Cc1ccc(O)cc1)C(=O)O
activity change, negative = inhibition [1]: 2.03% [at 6.83 µM] (inactive) | activity change, negative = inhibition [2]: -11.6% [at 3.88 µM] (inactive)

COc1ccc2[nH]cc(CCNC(=O)C3CC3)c2c1
Potency [1]: inactive | Potency [2]: inactive

N[C@H](CS)C(=O)O
Potency [1]: inactive | Potency [2]: inactive

CCCCc1nc2ccn(CC(=O)N(C)C)c(=O)c2n1Cc1ccc(-c2ccccc2-c2nn[nH]n2)cc1
Potency [1]: inactive | Potency [2]: inactive

Cc1cc(=O)oc2cc(NC(=O)C(CCCCN)NC(=O)C(CC3CCCCC3)NC(=O)OCC3c4ccccc4-c4ccccc43)ccc12 (stereo not drawn) (Fmoc-[Cha]-Lys-{AMC}; configuration not given here)
Potency [1]: 18.9 µM (active) | Potency [2]: inactive

CCCCCCCCCC(=O)OCC(CO)OC(=O)CCCCCCCCC (stereo not drawn)
activity change, negative = inhibition [1]: 1.45% [at 6.83 µM] (inactive) | activity change, negative = inhibition [2]: -13.4% [at 3.88 µM] (inactive)

CS(=O)(=O)Nc1c(O)ccc2c1CCCC2C1=NCCN1 (stereo not drawn)
Potency [1]: inactive | Potency [2]: inactive

OC[C@H]1O[C@@H](n2cnc3c(N[C@H]4C[C@H]5CC[C@@H]4C5)ncnc32)[C@H](O)[C@@H]1O
Potency [1]: inactive | Potency [2]: inactive

Cc1ccccc1N1CCN(S(=O)(=O)CC23CCC(CC2NC(=O)C(N)CCS(C)(=O)=O)C3(C)C)CC1 (stereo not drawn)
Potency [1]: inactive | Potency [2]: inactive

CCCCCCCCCCCCC(O)C(=O)O (stereo not drawn)
activity change, negative = inhibition [1]: 10.2% [at 6.83 µM] (inactive) | activity change, negative = inhibition [2]: 56.7% [at 3.88 µM] (inactive)

COC(=O)/C=C/c1cccc(N(Cc2ccc(-c3ccc(N(C)C)cc3)cc2)C(=O)C2CCCCC2)c1
Potency [1]: inactive | Potency [2]: inactive

CC(O)[C@@H](N)C(=O)O (stereo partly drawn)
Potency [1]: inactive | Potency [2]: inactive

COC(=O)[C@@H](c1ccccc1Cl)N1CCc2sccc2C1
Potency [1]: inactive | Potency [2]: inactive

[C-]#[N+]c1cc(-c2ccncc2)c(C)[nH]c1=O
Potency [1]: inactive | Potency [2]: inactive
